# Sampled rows, rich in hits. Any-hit rate of the full collection: about 14%.
# FBPA Giardia inh: blocks Giardia fructose-bisphosphate aldolase activity. A8B2U2. purified Giardia FBPA. Potency, µM (titrated, usually from 59.6 µM), without a hit: at the top dose activity, negative = inhibition, actives largely listed as inhibitors. 290,000 tested, 0.71% active. AID 2451; also: potency is read from the fitted curve at half-maximal effect; nearly all actives have a fitted effect of over 55% in size
# Target sequence (A8B2U2 whole entry, looked up): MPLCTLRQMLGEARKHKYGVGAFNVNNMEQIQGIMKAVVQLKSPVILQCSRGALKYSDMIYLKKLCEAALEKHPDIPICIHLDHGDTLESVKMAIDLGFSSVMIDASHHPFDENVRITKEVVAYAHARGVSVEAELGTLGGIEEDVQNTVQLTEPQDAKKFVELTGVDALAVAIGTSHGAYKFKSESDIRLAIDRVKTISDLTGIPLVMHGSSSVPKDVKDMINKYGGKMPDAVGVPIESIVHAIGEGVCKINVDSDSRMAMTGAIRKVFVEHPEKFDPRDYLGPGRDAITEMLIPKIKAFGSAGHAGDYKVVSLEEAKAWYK
#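 40 nM FBPA preincubated 10 min at RT with compound (up to 57.5 uM final), then substrate plus GAPDH/TPI/NAD/arsenate coupling and diaphorase/resazurin added. Fluorescence read after 20 min at RT, 525/598 nm.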
# HCMV inh: blocks human cytomegalovirus replication; HFF cells, HCMV-luciferase reporter, 72 h; hits give low values; AID 1259415; 410,000 tested, 4.5% active; activity change, negative = inhibition, % at 57.5 µM; in the data active = activity change below about -60%; inconclusive = no clear call, values can overlap the other calls; inactive = above about -39%
#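 After 16 h attachment at 37C, HFF cells received test compound and HCMV-luciferase (1 PFU/cell); reporter luminescence read 72 h later, data normalized against buffer-only and known inhibitor Salinomycin.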
# Pf growth 96h: inhibits malaria parasite growth, 96 h. P. falciparum luciferase reporter growth, 96 h. Potency, µM (titrated, usually from 28.7 µM), inactives show at the highest dose activity change, negative = inhibition, usual class: inhibitors. 320,000 tested, 6.9% active; also: potency is read from the fitted curve at half-maximal effect
#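 Cell-based qHTS: luciferase-tagged P. falciparum in erythrocytes (2% hematocrit, 0.05% parasitemia final) incubated with compounds for 96 hours, 37 C, 5% CO2; luciferase detection reagent then added and luminescence measured.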
# Pf growth 48h: P. falciparum growth inhibition at 48 hours (one generation). P. falciparum luciferase growth in erythrocytes, 48 h. Potency, µM (highest dose often 28.7 µM), for the others: at the top dose activity change, negative = inhibition, hits mostly inhibitors. 310,000 tested, 5.9% active; also: potency is read from the fitted curve at half-maximal effect
#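 Cell-based growth assay: transgenic P. falciparum expressing firefly luciferase, cultured in red cells within RPMI 1640 containing 0.5% w/v Albumax, 24 mM bicarbonate and gentamycin. A drop in luciferase activity indicates inhibition.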
# Sm TGR inh: S. mansoni TGR enzyme inhibition; Q962Y6; purified TGR, DTNB reduction, TNB absorbance 405 nm; Potency, µM (doses to about 114 µM), without a hit: at the highest dose activity change, negative = inhibition, most hits filed as inhibitors; 360,000 tested, 3% active; AID 485364; also: potency is read from the fitted curve at half-maximal effect; nearly all actives have a fitted effect of over 60% in size
#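 Kinetic colorimetric format: TGR-catalysed, NADPH-driven DTNB reduction monitored via TNB absorbance. Enzyme dispensed at 20 nM; compound exposure 15 min at room temperature before reaction start.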
# * = called active by the depositor; i = inactive; ? = inconclusive; . = no result shown; + = active, no number; [ ] = another dose, or the depositor's remark. Unless noted, calls follow the shape of the dose curve; as a rule, active = well fitted curve in the direction sought with a large enough effect; inconclusive = small, poorly fitted or top-dose-only effect, or another doubt; inactive = no such curve, though single readings can be large; an effect the other way counts as inactive or inconclusive. % is scaled to controls: 0 for no effect and ±100 for the full control effect.
SMILES,FBPA Giardia inh,HCMV inh,Pf growth 96h,Pf growth 48h,Sm TGR inh
Cc1ccc(/C=C/C(=O)Nc2nccs2)o1,?,112,272%,315%,28µM*
CC1CCCN(C(=O)c2ccc(NS(=O)(=O)c3cccc([N+](=O)[O-])c3)cc2)C1 (stereo unspecified),.,-28,8%,?,3%
Cc1cccc(N2CCN(C(=O)c3ccncc3)CC2)c1C,9%,-1,-9%,-18%,0%
CCOC(=O)N1CCN(C(=O)CSCC(=O)Nc2nc(-c3ccc(OC)cc3)cs2)CC1,1%,14,?,?,3%
CC1Oc2cc3c(-c4c(O)cc(O)c5c(O)c6c(cc45)OC(C)C(C)C6=O)c(O)cc(O)c3c(O)c2C(=O)C1C (stereo unspecified),?,.,0.52µM*,0.37µM*,32µM*
COc1ccc(C(=O)C2CCCN(C(=O)c3ccccc3C(C)=O)C2)cc1F (stereo unspecified),1%,?,?,9%,40µM*
O=C(Nc1cccnc1)c1cc(-c2cccc(Cl)c2)on1,-2%,9,38%,94%,0%
Nc1nnnn1CC(=O)N/N=C/c1cccs1,0%,3,26%,4%,-3%
COC(=O)Sc1nnc(-c2ccc(Br)cc2)o1,5%,.,.,2%,45µM*
Cc1cccc(CNC(=O)c2cccc(NC(=O)N3CCSc4ncccc43)c2)c1,.,+,.,.,33%
O=C(Nc1ccccn1)c1ccc(S(=O)(=O)N2CCCC2)cc1,.,17,33%,34%,-27%
Cc1ccc(C2C(C=Nc3c(C)n(C)n(-c4ccccc4)c3=O)=C(c3ccccc3)Oc3ccccc32)cc1 (stereo unspecified),-1%,-16,4.1µM*,8.3µM*,8%
CCn1c(=O)c(C(=O)NCCc2ccc(OC)c(OC)c2)c(O)c2ccccc21,-3%,-8,10µM*,?,17%
Cc1cc(C)cc(OCC(=O)Nc2ccc(CN3CCCCC3)cc2)c1,4%,-28,?,12µM*,.
CN1CCN(S(=O)(=O)c2ccc(SCCOc3ccccc3)nc2)CC1,0%,29,?,-10%,-9%
CCSc1nnc(NC(=O)C2CCN(S(=O)(=O)c3cc(C(F)(F)F)ccc3Cl)CC2)s1,-7%,?,?,-16%,89µM*
CCC1CN(C(=O)N2CCC(C(=O)NCc3ccccc3F)CC2)c2ccccc2O1 (stereo unspecified),.,40,.,.,5%
CCN(CC(=O)Nc1ccc(NC(C)=O)cc1)C(=O)C1CC1,.,5,.,.,.
O=C(O)c1ccc(S(=O)(=O)c2ccc3c(c2)C(=O)N(NC(=O)c2ccccc2)C3=O)cc1,?,-38,9%,39%,-10%
c1cncc(CSc2nnc(-c3cccnc3)n2Cc2ccco2)c1,-1%,-30,32%,17%,?
Cc1ccc(-c2nn(-c3cccc(F)c3)cc2CN(Cc2nccn2C)C(C)C)o1,-3%,?,10%,?,20µM*
Cc1cc(Nc2ccccc2O)nc(C)n1,.,-1,.,.,-4%
Cc1ccccc1NS(=O)(=O)c1ccc2[nH]cc(C(=O)NCCCN3CCOCC3)c(=O)c2c1,-2%,?,-9%,4.1µM*,7%
CCCCOCCCNC(=O)C[C@@H]1C[C@@]2(C(=O)OC)CC(C)(C)CC=C2N(Cc2ccc3c(c2)OCO3)C1=O,.,-15,.,.,.
Cc1cc(NC(=O)CN2C(=O)/C(=C/c3ccc(C(C)C)cc3)SC2=S)no1,.,14,.,.,.
SMILES,FBPA Giardia inh,HCMV inh,Pf growth 96h,Pf growth 48h,Sm TGR inh
Cc1nc([N+](=O)[O-])c(Br)n1CC(=O)c1ccc(Cl)cc1,1%,70,?,.,7.1µM*
NS(=O)(=O)c1ccc(CCNC(=S)NC(=O)c2ccccc2Br)cc1,.,-23,.,.,.
CCC(C)c1ccc(N(C(=O)c2ccco2)C(C(=O)NC2CCCC2)c2cccnc2)cc1 (stereo unspecified),-3%,2,28%,1.9µM*,-3%
COc1ccc(S(=O)(=O)N(Cc2ccccc2)c2ccccc2C(=O)Nc2ccccc2C(=O)NCc2ccco2)cc1,-3%,?,i,13µM*,-18%
CCOC(=O)N1CCN(C(=O)C2CCN(Cc3ccc(O)c(OCC)c3)CC2)CC1,?,-25,16%,-13%,32µM*
Cc1cc(C)c(NC(=O)CCn2c(=O)c3cccn3c3ccccc32)c(C)c1,.,-16,.,.,-6%
CCOC(=O)c1cc(C)n(-c2ccccc2)c1C,7%,-77*,16%,88%,-17%
COc1ccc(OC)c(C(=O)CSc2nnc(Cc3cccs3)n2CCc2ccccc2)c1,?,12,13µM*,12µM*,-26%
COC(=O)c1ccccc1-n1c(CCC(=O)O)ccc1-c1ccccc1,10%,6,?,0%,45µM*
CCn1c(SCc2nc3ccccc3s2)nnc1-c1cccs1,-15%,83,10µM*,-18%,-12%
COc1ccc(-c2nc3ccc([N+](=O)[O-])cc3o2)cc1,5%,-92*,36%,115%,-2%
C=CCn1c(Sc2ccccc2)nc2c1c(=O)[nH]c(=O)n2C,7%,-8,8%,12µM*,-2%
CCCCCCC#CC1C=CC(OC(C)=O)C(COC(C)=O)O1 (stereo unspecified),3%[12.9 µM],.,.,.,.
Cc1ccc(C(=O)Nc2ccccc2C(N)=O)o1,4%,29,.,73%,0%
CC1(C)CC(O)C(C(O)c2cccc([N+](=O)[O-])c2)C(C)(C)N1 (stereo unspecified),3%,-14,-20%,-2%,7%
O=c1cc(N2CCCCC2)c(-c2ccccc2)nn1Cc1ccc(F)cc1,0%,?,13µM*,?,-4%
COc1ccc(NC(=O)Cn2c(=O)oc3cc(S(=O)(=O)N4CCCC4)ccc32)cc1OC,.,-3,.,.,-4%
CCC(=O)NC(=S)Nc1ccc(-c2nc3ccccc3s2)cc1,0%,78,20%,200%,5%
COc1ccc(C2SCCN2C(=S)Nc2cccc(C(F)(F)F)c2)cc1 (stereo unspecified),-16%,33,9.3µM*,2.3µM*,-2%
O=S(=O)(NCCc1ccc(Cl)cc1)c1cccc2cccnc12,4%,2,9.3µM*,-6%,-3%
Cc1ccccc1NC1=C(Cl)C(=O)OC1NC(=O)c1ccccc1 (stereo unspecified),-4%,-82*,40%,.,-18%
CN1CCN(c2ncc3nc(-c4ccccc4)c(=O)n(C4CC4)c3n2)CC1,-4%,.,.,.,.

# Source: PubChem (National Center for Advancing Translational Sciences (NCATS))
